Data: PubChem BioAssay (NCI)
The panel holds about 83,000 compounds, 20% with a hit somewhere; the sample as a whole holds those more often.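 Treatment: one concentration, 48 hours, 96-well format. Scoring: percent growth, with anything below 10 considered active.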 The source made the active and inactive calls.

Test system: SNB-19 CNS
Test: NCI-60 one-dose screen, 48 h (100 = growth as untreated, 0 = no growth, -100 = all killed)
Conditions: 10 µM

SMILES	growth
CCOS(=O)(=O)c1c(C(C)C)cc(C(C)C)cc1C(C)C	103% (inactive)
CC(C)CCN(CCC(C)C)CC(=O)Nc1ccc(S(=O)(=O)c2ccc(NC(=O)CN(CCC(C)C)CCC(C)C)cc2)cc1	52.6% (inactive)
O=C(N/N=C/c1cc([N+](=O)[O-])ccc1O)c1cccc2ccccc12	53% (inactive)
COc1cc(Cc2cc(-c3ccccc3)n[nH]c2=O)cc(OC)c1OC	62.9% (inactive)
C1CN(CC2CCC(CN3CCOCC3)O2)CCO1 (stereo not given)	105% (inactive)
Cc1cc(=O)n2nnc3cc(Cl)c(Cl)cc3n12	110% (inactive)
CC(=O)N[C@H](C(=O)N[C@@H](CCCNC(=N)N)C(=O)N[C@@H](CCCCN)C(=O)N[C@@H](CCCNC(=N)N)C(=O)N[C@]1(C)CCCCCC/C=C\CCC[C@@](C)(C(=O)N[C@@H](CCCNC(=N)N)C(=O)N[C@@H](CCC(=O)O)C(=O)N[C@@H](CC(C)C)C(=O)N[C@H](C(=O)N[C@@H](CCC(=O)O)C(N)=O)C(C)C)NC(=O)[C@H](CCC(N)=O)NC(=O)[C@H](CC(C)C)NC(=O)[C@H](CC(C)C)NC(=O)[C@H](CCCNC(=N)N)NC(=O)[C@H](CCCNC(=N)N)NC(=O)[C@H](CC(C)C)NC1=O)C(C)C	6.45% (active)
Cc1ccc(/C=C2/C(=O)N(C)c3ccc(S(=O)(=O)Nc4ccc(C(C)(C)C)cc4)cc32)s1	66.6% (inactive)
CC(=O)[C@H]1CC[C@]2(C)[C@@H]1CC[C@@H]1[C@@]3(C)CC(CCC#N)(CCC#N)C(=O)C(C)(C)[C@@H]3CC[C@]12C	93.7% (inactive)
O=C(CCn1cnc2c(cc(-c3ccccc3)n2-c2ccccc2)c1=O)Nc1ccc(F)cc1	72.9% (inactive)
Cc1c(Cl)cccc1NC(=O)CN1CCOCC1	117% (inactive)
CC(C)(C)OC(=O)CN1CCc2c(sc3ncnc(N/N=C/c4cccc5ccccc45)c23)C1	53.7% (inactive)
CCn1c(SCc2ccc(C)cc2)nnc1-c1nn(-c2ccc(Cl)cc2Cl)c(-c2ccc(Cl)cc2)c1C	22.1% (inactive)
O=C(Nc1nc(-c2ccccc2)nc2c1sc(=S)n2-c1ccccc1)C(F)(F)F	105% (inactive)
Cc1c[nH]c(=O)n(Cc2nnc(CCC(=O)c3nc4ccccc4[nH]3)o2)c1=O	33.2% (inactive)
CCCCN(CCCC)C(=O)[C@H](CC)[C@@H]1CC[C@@H](C)[C@@H]([C@H](C)[C@@H](O)[C@@H](C)C(=O)[C@H](CC)C2O[C@]3(C=CC(=O)[C@]4(CC[C@@](C)([C@H]5CC[C@](O)(CC)[C@H](C)O5)O4)O3)[C@H](C)C[C@@H]2C)O1 (stereo not given in full)	27% (inactive)
CCN(CC)CCOc1cccc2c1C(=O)c1ccccc1C2=O	92.1% (inactive)
COc1cc(OC)c2c(=O)c(O)c(-c3ccccc3)oc2c1	62.4% (inactive)
COc1ccc(-c2cc(-c3ccccc3)nc(SCCCC(=O)NO)n2)cc1	10.6% (inactive)
COc1cc(-c2nn(-c3ccc(NC(=O)NCCNS(=O)(=O)c4ccc(F)cc4)cc3)cc2-c2ccncc2)ccc1Cl	31% (inactive)

SMILES	growth
Cc1[nH]c2ccccc2c1/C=N/Nc1ncnc2sc3c(c12)CCN(CC(=O)OC(C)(C)C)C3	93.3% (inactive)
O=C1CSC(=S)N1/N=C/c1ccc(Cl)s1	97.7% (inactive)
O=C(CC(CC(=O)c1ccccc1)c1ccccc1O)c1ccccc1	91.2% (inactive)
CCOC(=O)c1cc(C(=O)c2cc(OC)cc(OC)c2)n2nc(C)ccc12	39.4% (inactive)
CCCc1cn(CC(=O)Nc2nc3ccccc3s2)nn1	102% (inactive)
CC(CN(C)C)Oc1ccc(OC(C)CN(C)C)c2c1C(=O)c1ccccc1C2=O (stereo not given)	37.2% (inactive)
COc1cc(-c2nn(-c3cccc(NC(=O)NCCNC(=O)c4cccc(C(F)(F)F)c4)c3)cc2-c2ccncc2)ccc1Cl	53.5% (inactive)
Cc1ccc(NCCNCC(C)(C)O)c2c(=O)c3ccc(Cl)cc3sc12	46.2% (inactive)
CNS(=O)(=O)Oc1ccc(-c2sc3cc(OS(=O)(=O)NC)ccc3c2C(=O)c2ccc(OCCN3CCCCC3)cc2)cc1	82.7% (inactive)
CN(C)CCOc1ccccc1NC1=C(Cl)C(=O)C(Nc2ccccc2OCCN(C)C)=C(Cl)C1=O	93.9% (inactive)
COc1cc(-c2nn(-c3cccc(NC(=O)CCNc4ccc(N5CCOCC5)cc4)c3)cc2-c2ccncc2)ccc1Cl	32.9% (inactive)
C=CCSC(CC)(CC)C(=O)NC	102% (inactive)
Cc1c(Cl)cccc1NC(=O)CCCl	96.7% (inactive)
CC(=O)C1N=NCC1c1ccccc1 (stereo not given)	99.9% (inactive)
CCN(CC)CCOc1cccc2c1C(=O)c1cccc(OCCN(CC)CC)c1C2=O	31.8% (inactive)
CC(C)(C)OC(=O)CN1CCc2c(sc3ncnc(N/N=C/c4ccccc4Br)c23)C1	81.2% (inactive)
N#CCc1csc(Cc2ccccc2)n1	101% (inactive)
Clc1ccc(C2=NN=C3C(Cc4ccccc4)=Nc4ccccc4N3C2)cc1	93.3% (inactive)
CCN(CC)CC(=O)N(CC)c1ccc(C)c(Cl)c1	104% (inactive)
COc1cc(-c2csc(NC(=O)Nc3ccc(Cl)c(C(F)(F)F)c3)n2)cc(OC)c1OC	13.2% (inactive)
